# Bioassay records (PubChem)
# This is a sample that favours compounds with a hit; in the whole collection about 8.9% have one here.
# KB-3-1 cytotox: KB-3-1 parental cell cytotoxicity; 400,000 compounds, 1.4% hits; Potency, µM (titrated, usually from 46.1 µM), actives largely listed as cytotoxic; KB-3-1 viability, CellTiter-Glo ATP luminescence, 72 h; also: potency is read from the fitted curve at half-maximal effect; % is scaled to controls: 0 for no effect and ±100 for the full control effect; nearly all actives have a fitted effect of over 60% in size
#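 Cytotoxicity in the drug-sensitive parental line KB-3-1 was scored as loss of CellTiter-Glo luminescence following 72 h incubation with compound. Values come from curve fitting of normalized concentration-response data.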
# SW480 rereplic: induces DNA re-replication in SW480 colon adenocarcinoma cells. SW480 DNA re-replication, Hoechst DNA content imaging, 48 h. 340,000 compounds, 1.8% hits. AID 624297. Potency, µM (doses to about 46.1 µM), for the others: at the highest dose re-replication activation, hits mostly activators; also: potency is read from the fitted curve at half-maximal effect; % of control where 0% means no effect; nearly all actives have a fitted effect of over 55% in size
#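 Per well, 250 cells were exposed to pinned compound for 48 hr. Nuclear DNA was visualised with Hoechst (40 min, 37 C) and total object intensity recorded by fluorescence scanning.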
# DRD3 antagonist: blocks the human D3 dopamine receptor. 360,000 compounds, 2.5% hits. max response, negative = inhibition, %. D3R cells, DiscoveRx beta-arrestin luminescence, antagonist mode; stronger effect = lower value. P35462; in the data active = max response below about -50%; inconclusive = no clear call, values can overlap the other calls; also: % is scaled to controls: 0 for no effect and ±100 for the full control effect
# Target sequence (P35462 whole entry, looked up): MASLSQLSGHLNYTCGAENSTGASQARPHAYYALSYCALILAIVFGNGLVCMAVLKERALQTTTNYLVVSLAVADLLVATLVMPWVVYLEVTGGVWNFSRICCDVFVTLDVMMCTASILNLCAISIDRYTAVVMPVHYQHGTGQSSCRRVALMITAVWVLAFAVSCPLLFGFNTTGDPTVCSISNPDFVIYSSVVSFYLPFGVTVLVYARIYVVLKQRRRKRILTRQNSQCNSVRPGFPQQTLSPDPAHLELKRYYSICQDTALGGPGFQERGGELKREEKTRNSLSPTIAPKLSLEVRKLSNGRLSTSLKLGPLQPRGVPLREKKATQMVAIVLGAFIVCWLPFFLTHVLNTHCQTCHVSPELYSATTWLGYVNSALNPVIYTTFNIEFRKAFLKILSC
#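 Cells plated overnight at 1500 cells/well, then exposed to library compounds with dopamine controls for 90 minutes at 37 degrees C. DiscoveRx reagent added for 30–60 minutes at room temperature; luminescence read, quantitative HTS format.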
# D3 ag: D3 dopamine receptor (human) agonism; max activation, %; 410,000 compounds, 0.58% hits; AID 652048; P35462; D3R DiscoveRx beta-arrestin cells, luminescence, 90 min; in the data active = max activation above about 30%; also: 0% is about no effect
#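 Cells at 1500/well, incubated overnight, then treated with pinned compounds (dopamine as control) for 90 min at 37 degrees C. DiscoveRx reagent added for 30 - 60 minutes at room temperature; luminescence read.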
# MCF10A rereplic: inducers of DNA re-replication in MCF 10A breast cells; MCF 10A DNA re-replication, Hoechst nuclear intensity, 48 h; Potency, µM (titrated, usually from 46.1 µM), for inactives: at the top dose activity, positive = re-replication, usual class: activators; 350,000 compounds, 2.9% hits; AID 624296; also: potency is read from the fitted curve at half-maximal effect; % of control where 0% means no effect; nearly all actives have a fitted effect of over 50% in size
# KB-V1 cytotox: kills drug-selected multidrug resistant KB-V1 cells | KB-V1 MDR cells viability, CellTiter-Glo, 72 h | Potency, µM (titrated, usually from 46.1 µM), most hits filed as cytotoxic | 400,000 compounds, 3.4% hits | AID 1347076; also: potency is read from the fitted curve at half-maximal effect; % is scaled to controls: 0 for no effect and ±100 for the full control effect; nearly all actives have a fitted effect of over 60% in size
#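 Compound-treated KB-V1 multidrug-resistant cells, 72 h, 37 degrees C; viability by CellTiter-Glo. Fitted qHTS curves give the values.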
# Numbers without * were called inactive; i = inactive; ? = inconclusive; nt = no result shown; ! = not confirmed by another sample; [ ] = remark or other dose. Unless noted, calls follow the shape of the dose curve; as a rule, active = well fitted curve in the direction sought with a large enough effect; inconclusive = small, poorly fitted or top-dose-only effect, or another doubt; inactive = no such curve, though single readings can be large; an effect the other way counts as inactive or inconclusive.
SMILES,KB-3-1 cytotox,SW480 rereplic,DRD3 antagonist,D3 ag,MCF10A rereplic,KB-V1 cytotox
Cc1cc(C)cc(NC(=O)/C=C/c2ccc([N+](=O)[O-])s2)c1,6.5µM*,?,-1,-2,4.1µM*,?
CC(C)C[C@H](NC(=O)c1[nH]cnc1C(=O)Nc1ccc(Cl)cc1)C(=O)OC(C)(C)C,?,?,0,-36,2%,?
CC(C)(C)OC(=O)N1O[C@H]2C[C@@H]1[C@@H]1[C@@H]2N=NN1C12CC3CC(CC(C3)C1)C2,i,21µM*,-2,-21,-3%,i
CC(=O)Nc1ccccc1OCC(=O)c1ccc2c(c1)OCO2,i,-3%,13,47*,3%,i
CNC(C)C#Cc1c(-c2cc(OC)c(OC)c(OC)c2)noc1C (configuration not stated),i,10%,-1,-8,-7%,?
Cc1ccc(S(=O)(=O)Nc2ccc3c(c2)nc(CCN2CCCCC2)n3C)cc1,i,?,-79*,-37,-1%,i
COc1ccc(Cl)cc1Nc1cc(C)nc2nc(-c3ccccc3C)nn12,i,nt,nt,7,nt,i
Cc1ccccc1Nc1nc(N)c(C(=O)c2ccccc2Cl)s1,nt,nt,nt,8,nt,nt
Cn1c(CN2CCN(c3ccc(Cl)cc3)CC2)nc2ccccc21,i,2%,-20,-17,?,18µM*
CCC[n+]1c2ccccc2cc2ccccc21,?,12µM*,?,-17,13µM*,21µM*
COc1ccc(O)c(/C=N/NC(=O)c2cccc(N3CCCC3=O)c2)c1,?,?,2,1,3%,i
Cc1ccc(CNC(=O)CCc2nc3cccnc3n2Cc2ccccc2)cc1,i,nt,nt,-9,nt,i
Nc1nc(N2CCN(c3cccc(Cl)c3)CC2)n[nH]1,?,-9%,-5,-1,0%,i
CC(C)(C)n1nnnc1C(c1ccccc1)N1CCN(c2ccccc2)CC1 (configuration not stated),i,nt,0,-7,nt,?
COc1ccccc1-c1noc(CCCC(=O)Nc2cccc(C(F)(F)F)c2)n1,i,nt,nt,-21,nt,i
Oc1[nH]c2ccccc2c1N=NC(=S)NCC1CCCO1 (configuration not stated),i,17%,?,-7,-25%,12µM*
CCC1Cc2[nH]c(=S)[nH]c(=O)c2C(c2ccc(F)cc2)O1 (configuration not stated),i,nt,13,5,nt,i
CCN(CC)c1ccc2c(c1)OC(N)=C(C#N)C2c1cccnc1 (configuration not stated),0.041µM*,0.18µM*,5,4,?,0.29µM*
CCOc1ccc(CNc2cc(C)nc3nc(-c4cccc(C)c4)nn23)cc1OC,nt,nt,nt,1,nt,nt
CN1CCc2c(sc3c2C(=O)NC(c2ccco2)N3)C1 (configuration not stated),i,0%,17,-25,6%,i
COc1cccc(-c2nc3c(c(SCC(=O)Nc4cccc(C)c4C)n2)Cc2c(CO)cnc(C)c2O3)c1,nt,nt,nt,-10,nt,nt
CCN(CC)CCOC(=O)/C=C/c1ccccc1,i,11%,-63*,-17,0%,i
O=C(NC1CC1)C1=C[C@@H](c2c[nH]c3ccccc23)C[C@@H](OCc2ccc(CO)cc2)O1,i,-1%,-53*,-22,13%,i
C=CCc1ccc(OCCCNCc2ccccc2)c(OC)c1,i,8%,-79*,-21,-2%,i
CN(CC1CCN(CCc2cccc(C(F)(F)F)c2)CC1)C(=O)c1ccc(F)cc1F,i,11%,-69*,-27,7%,i
SMILES,KB-3-1 cytotox,SW480 rereplic,DRD3 antagonist,D3 ag,MCF10A rereplic,KB-V1 cytotox
O=C(CN(c1cccc(C(F)(F)F)c1)S(=O)(=O)c1ccc(Cl)c([N+](=O)[O-])c1)NCc1ccc(F)cc1,?,?,-30,-6,2.9µM*,i
CCOc1ccc(S(=O)(=O)N2CCN(C(=O)c3cc(C4CC4)nn3-c3ccccc3)CC2)cc1,i,18%,-10,-8,13%,?
COc1ccc(NC(=O)CN2C(=O)COc3ccc(S(=O)(=O)Nc4ccccc4)cc32)cc1,i,nt,nt,-12,nt,i
Cc1cccc(CS(=O)(=O)c2ncc(Cl)c(C(=O)NCc3ccccc3)n2)c1,i,?,-82*,-3,13µM*,i
OCCOCCN1CCN(C2=Nc3ccccc3Sc3ccccc32)CC1,i,-10%,-66*,nt,-20%,i
O=C1Nc2c(c(=O)[nH]c(=O)n2-c2ccccc2)C1(NS(=O)(=O)c1ccc(Cl)cc1)C(F)(F)F (configuration not stated),i,nt,nt,2,nt,i
CCNC(=O)c1cccc(NC(=O)c2cc(C3CC3)nc3c2cnn3C(C)C)c1,?,-7%,34,11,-7%,i
CCN(CC)CCCN(C(=O)c1ccco1)c1nc(-c2ccc(Cl)cc2)cs1,i,?,-50*,-18,17%,i
Nc1ccc(-c2nc3ccc(-c4nc5ccccc5o4)cc3[nH]2)cc1,i,4.5µM*,35,13,4µM*,i
CCCCOc1cccc(C(=O)N(Cc2ccc(N(C)C)cc2)C2CCS(=O)(=O)C2)c1 (configuration not stated),i,nt,nt,-5,nt,i
COc1ccc(S(=O)(=O)N2CCC(C)CC2)cc1OC,i,-1%,-16,-1,-5%,i
CCN(CC)S(=O)(=O)c1cccc(C(=O)NCC2CCCCC2)c1,?,-1%,?,-1,7%,12µM*
Cc1nn(-c2ccccc2)c(-n2cccc2)c1C(=O)N1CCN(c2ccccc2)CC1,i,nt,nt,-18,nt,i
CCc1cccc2c(C(=O)CN3C(=O)N(C)C4(CCCCC4)C3=O)c[nH]c12,?,-1%,-27,-4,5.2µM*,i
COC(=O)C1CCN(Cc2cc(=O)oc3cc(C)c(Cl)cc23)CC1,i,-3%,4,95*,0%,i
CC(=O)c1cccc(NC(=O)CCn2nc(C)c(S(=O)(=O)N(C)C)c2C)c1,nt,nt,nt,5,nt,nt
Cc1ccc(-c2nc(CN3CCCCC3)cc(CN3CCCCC3)c2O)cc1,i,-3%,-55*,-15,0%,i
COc1cccc(Cn2nnc(C(=O)NCc3ccc(Cl)cc3Cl)c2N)c1,i,nt,nt,5,nt,i
Cc1nc(-c2ccc(Cl)cc2)sc1C1(C)CC(c2ccc([N+](=O)[O-])cc2)=NO1 (configuration not stated),i,?,16,51*,-61%,i
C=C1C(=O)OC2CC1C(O)CC(C)=CCCC(C)=CC(O)CC2C (configuration not stated),?,?,?,-1,1.3µM*,?
